17 compounds from PubChem BioAssay can be followed below.

The source made the active and inactive calls. Unless noted, how the calls were made is not given here.

Test [1] relates to XIP peptide (Xip251-270) binding. Description: small-molecule binders of XIP peptide, primary screen, biochemical, small-molecule microarray, fluorescence 635/667 nm, 0.1 µg/mL protein (AID 1182). Conditions: fluorescent protein binding, 635 nm, higher = more signal, called active from +8 up or from −8 down.
Another test deals with XIP peptide (Xip251-270). Briefly: small-molecule binders of XIP peptide, primary screen, biochemical, small-molecule microarray, fluorescence 635/667 nm, 0.5 µg/mL protein (AID 1183). As to conditions: small-molecule microarray binding, fluorescence 635 nm; higher = more signal.
Test [2] in a line: Plasmodium falciparum growth inhibition, primary screen, strain 3D7, DAPI fluorescence, 100 nL (AID 1184).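 Further: parasites grown inside human red blood cells in medium with human serum.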 As to conditions: P. falciparum 3D7 growth, 3 d, higher = more signal.
Test [3] has as its target Homeobox protein Hox-A13 (Mus musculus) (UniProt Q62424). Description: inhibitors of HoxA13-DNA binding, primary screen, biochemical, fluorescence polarization, labeled oligonucleotide (AID 1185). As to conditions: 15 min, higher = more signal, called active from +8 up or from −8 down. For orientation: Fluorescence polarisation rises when a labelled molecule tumbles more slowly, as on binding a larger partner.

A short description of test [4]: inhibitors of hydroxyurea-induced Chk1 phosphorylation, primary screen, imaging, HeLa, phospho-Chk1 antibody, percent positive cells (AID 1186). Conditions: hydroxyurea-induced phospho-Chk1 immunofluorescence imaging, higher = more signal.
A short description of test [5]: inhibitors of hydroxyurea-induced Chk1 phosphorylation, primary screen, imaging, HeLa, phospho-Chk1 nuclear intensity (AID 1187). As to conditions: hydroxyurea-induced phospho-Chk1 immunofluorescence imaging, higher = more signal.

Homeobox protein Hox-A13 (Mus musculus), sequence (Q62424 whole entry, looked up): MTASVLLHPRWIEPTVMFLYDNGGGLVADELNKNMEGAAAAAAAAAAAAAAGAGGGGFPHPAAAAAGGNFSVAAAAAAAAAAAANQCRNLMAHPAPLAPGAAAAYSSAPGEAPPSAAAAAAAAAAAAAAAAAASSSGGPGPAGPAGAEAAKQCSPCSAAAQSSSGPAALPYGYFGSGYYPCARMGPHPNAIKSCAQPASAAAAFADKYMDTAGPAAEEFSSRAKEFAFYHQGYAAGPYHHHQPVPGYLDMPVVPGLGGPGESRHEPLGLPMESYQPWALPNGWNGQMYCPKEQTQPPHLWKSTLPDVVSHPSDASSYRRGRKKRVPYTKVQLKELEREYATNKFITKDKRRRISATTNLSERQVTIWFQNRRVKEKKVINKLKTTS

As to `C=C(CCCC)C(=O)CC[C@H](OC(=O)c1ccccc1-c1ccccc1C(=O)O)c1ccccc1OCCO`, the values for the composite z-score (in test [1]; in the test with XIP peptide (Xip251-270)) were 0.267 (inactive) and 0.0422, respectively. Moreover, the z-score in test [2] was -2.61; in test [3], -5.63 (inactive); in test [4], -0.309 (inactive); in test [5] it was -0.102 (inactive).

In the case of `CS(=O)(=O)CCOC(=O)C1=CC(CCCO)=CC(C2CC2)N(Cc2cccc(OC(F)(F)F)c2)C=C1C(=O)OCCS(C)(=O)=O` (configuration not stated), the composite z-score in test [1] is 0.892 (inactive); with XIP peptide (Xip251-270), -0.221. Also, the z-score in test [2] is -2.11; in test [3], -6.49 (inactive); in test [4], -0.002 (inactive); in test [5], -0.36 (inactive).

For `C=C/C=C/[C@@H]1C(=C)CN([C@@H](Cc2ccccc2)C(=O)OC)[C@H]1[C@@H](O)Cc1ccccc1`, the composite z-score is 0.661 (inactive) in test [1] and 0.58 in the test with XIP peptide (Xip251-270). Further, the z-score in test [2] is 0.135; in test [3], -1.8 (inactive); in test [4] it was -0.176 (inactive); in test [5] it was 0.221 (inactive).

For `COCCCNC(=O)[C@@]1(Sc2ccc(C)cc2)CC(=O)N(Cc2ccccc2Cl)[C@@H]1c1ccc(CO)cc1I`, the composite z-score in test [1] is -0.517 (inactive); with XIP peptide (Xip251-270), 0.194. For the same compound, the z-score in test [2] is 1.22; in test [3] it was -2.55 (inactive); in test [4], 0.234 (inactive); in test [5], 0.456 (inactive).

Regarding `CCCC=C(CCC)[C@@H](NC(=O)CCc1ccccc1)c1ccc(C(F)(F)F)cc1`, the composite z-score in test [1] is -0.143 (inactive); with XIP peptide (Xip251-270), 0.75. For the same compound, the z-score is -1.65 in test [2], -3.8 (inactive) in test [3], 0.007 (inactive) in test [4] and -0.287 (inactive) in test [5].

For `[N-]=[N+]=NCc1ccccc1[C@H]1OC(c2ccc(OCCCO)cc2)=N[C@@]1(Cc1ccccc1)C(=O)NCCN1CCOCC1`, the composite z-score is 0.0723 (inactive) in test [1] and 0.816 with XIP peptide (Xip251-270). The z-score in test [2] is -2.28; in test [3], -0.974 (inactive); in test [4], -0.0389 (inactive); in test [5], 0.306 (inactive).

As to `CC(C)[C@H]1NC(=O)[C@@]23C(=O)N[C@@H](Cc4ccccc4)C2[C@H](C)[C@@]2(C)O[C@H]2C3/C=C/CCC/C=C/CNC(=O)[C@H](Cc2ccccc2)NC1=O` (some centres not stated), the composite z-score in test [1] was 0.621 (inactive); with XIP peptide (Xip251-270), 0.741. The z-score in test [2] was -1.83; in test [3], -6.22 (inactive); in test [4], -0.165 (inactive); in test [5], -0.0036 (inactive).

Turning to `COc1ccc([Si](C)(C)[C@H]2[C@H](CCO)O[C@@]3(C(=O)N(Cc4ccc(N5C(=O)c6ccccc6Oc6ccccc65)cc4)c4ccccc43)[C@@H]2C)cc1`, the results for the composite z-score (in test [1]; in the test with XIP peptide (Xip251-270)) were -0.136 (inactive) and 0.0004, respectively. Besides, the z-score in test [2] is -1.67; in test [3] it was -1.05 (inactive); in test [4], -0.557 (inactive); in test [5], -0.583 (inactive).

On to `CCOC(=O)C1=C[C@@H](C(C)(C)C)N(S(=O)(=O)c2ccc(C)cc2)[C@H]1c1cccc(Cl)c1`, for which the composite z-score in test [1] is -0.248 (inactive); with XIP peptide (Xip251-270), 0.765. Besides, the z-score in test [2] was -2.08; in test [3] it was 0.0204 (inactive); in test [4] it was 0.347 (inactive); in test [5] it was -0.136 (inactive).

As to `O=C1C2C=CC(C(O)c3cc(C(F)(F)F)cc(C(F)(F)F)c3)N(Nc3ccccc3F)C2C(=O)N1c1ccccc1` (configuration not stated), the figures for the composite z-score (in test [1]; in the test with XIP peptide (Xip251-270)) were 1.22 (inactive) and 0.481, respectively. The z-score is 0.915 in test [2], -2.39 (inactive) in test [3], 0.563 (inactive) in test [4] and 0.544 (inactive) in test [5].

Consider `O=C1OCC=C[C@H]2OC34C=CCN(c5ccc6ccccc6c5)C(=O)[C@H]3N(CCCCCO)C(=O)[C@@H]4[C@@H]12` (some centres not stated), for which the composite z-score in test [1] was 0.407 (inactive); in the test on XIP peptide (Xip251-270) it was 0.351. In addition, the z-score in test [2] was -0.471; in test [3], -4.6 (inactive); in test [4], 0.464 (inactive); in test [5] it was 0.0639 (inactive).

As to `CO[C@H]1O[C@H](CO)[C@@H](OC(=O)c2ccc(Br)cc2)[C@@H]2OC(=O)[C@H](Cc3ccccc3)C/C=C/C[C@@H](Cc3ccccc3)C(=O)O[C@@H]12`, the composite z-score in test [1] is -0.161 (inactive); with XIP peptide (Xip251-270), 0.629. Further, the z-score in test [2] is -0.949; in test [3] it was -5.27 (inactive); in test [4], -0.708 (inactive); in test [5] it was -1.06 (inactive).

As for `C=CCNC(=O)[C@H]1[C@@H]2C(=O)O[C@@H](c3ccccc3)[C@@H](c3ccccc3)N2[C@@H](c2ccc(OCCO)cc2)[C@]12C(=O)Nc1ccc(C#CCNC(N)=O)cc12`, the composite z-score in test [1] was 0.952 (inactive); with XIP peptide (Xip251-270), 0.512. Moreover, the z-score in test [2] is -1.13; in test [3], -3.66 (inactive); in test [4] it was 0.0622 (inactive); in test [5], 0.183 (inactive).

On to `C=C(COC)/C(=C/C[C@@H](OC(C)=O)c1ccc(CO)o1)c1cc(C(=O)OC)ccc1OC`, for which the composite z-score in test [1] was 0.824 (inactive); with XIP peptide (Xip251-270) it was 0.147. In addition, the z-score in test [2] was 0.0394; in test [3], -4.84 (inactive); in test [4], -1.06 (inactive); in test [5] it was -1.26 (inactive).

For the compound `CN1C(=O)C2C(C1=O)C1C=C(CCCO)C2C(c2cccs2)N1Cc1cc2c(cc1Br)OCO2` (configuration not stated), the composite z-score was 0.0841 (inactive) in test [1] and 0.757 in the test with XIP peptide (Xip251-270). Also, the z-score is -0.654 in test [2], -8.9 (active) in test [3], 0.214 (inactive) in test [4] and 0.228 (inactive) in test [5].

Turning to `CC(C)=CCCC(C)=CC(O)C1C=CC2C(=O)N(c3ccccc3)C(=O)C2N1Nc1ccccc1F` (configuration not stated), the composite z-score in test [1] was 0.0917 (inactive); in the test with XIP peptide (Xip251-270) it was 0.546. The z-score is 0.203 in test [2], -3.38 (inactive) in test [3], 0.0156 (inactive) in test [4] and 0.0908 (inactive) in test [5].

In the case of `O=C(CS)NCCCCCCNC(=O)[C@@H]1C[C@@H]2C(=O)NCC(=O)N2[C@@H]1c1ccc(O)cc1`, the figures for the composite z-score (in test [1]; in the test with XIP peptide (Xip251-270)) were 1.06 (inactive) and 0.897, respectively. Further, the z-score in test [2] was 0.271; in test [3] it was -1.63 (inactive); in test [4], -0.0858 (inactive); in test [5], 0.201 (inactive).
